# Inconclusive results are not listed. Where a call stands in place of a potency, no number is given. Activity calls are given as the source filed them. Calls follow the shape of the dose curve; as a rule, active = well fitted inhibition curve with a large enough effect; inconclusive = small, poorly fitted or top-dose-only effect; inactive = no such curve, though single readings can be large or run the other way.
# Experiment: qHTS for Inhibitors of the Aldehyde Dehydrogenase Family (ALDH1A2, ALDH1A3, ALDH2, ALDH3A1) (AID 2061307); also: nearly all actives have a fitted effect of over 50% in size; as to potency: test system not described further here
# Conditions: ALDH inhibition qHTS; series mostly up to 50.3 µM
# Potency is read from the fitted curve at half-maximal effect.
row,SMILES,Potency
1,Cn1nc(-c2ccccc2)cc1C(=O)N[C@H](Cc1ccc2ccccc2c1)C(=O)O,inactive
2,O=C(Cn1c2ncccc2c(=O)n1-c1ccccc1)Nc1ccc(Cl)cc1C(F)(F)F,inactive
3,N#Cc1ccc(NC(=O)Cc2csc3nc(-c4ccccc4)cn23)cc1,18.2 µM (active)
4,COc1ccc2c(c1)C(C)(CCN(C)C)C(=O)N2C (configuration not stated),inactive
5,CCOc1ccc(NC(=O)Cn2c(=O)n(-c3ccccc3)c(=O)c3ccc(C(=O)NCc4ccc5c(c4)OCO5)cc32)cc1,inactive
6,O=C(Nc1ccc(C(=O)N2CCCC2)cc1)c1ccccc1F,10.7 µM (active)
7,Nc1c(Cc2ccc(S(N)(=O)=O)cc2)c(-c2ccccc2)nn1-c1nc(C(=O)O)co1,inactive
8,O=C(Nc1nnc(C(F)(F)F)s1)c1ccc(Cl)cc1,inactive
9,O=C(NCc1ccccn1)c1ccc2nnc(-c3ccc(OC(F)(F)F)cc3)n2c1,inactive
10,Cc1ccc2c(c1)/C(=C\C(=O)c1cccs1)C(=O)N2,inactive
11,COCCN(C)S(=O)(=O)c1ccc(NC(=O)c2ccc(CN3CCc4ccccc4C3)cc2)cc1,inactive
12,CC(C)CCn1c(O)c(N=NC(=O)c2cccnc2)c2ccccc21,inactive
13,O=C(Nc1ncc(CN2CCOCC2)s1)c1ccc(-c2cccc([N+](=O)[O-])c2)o1,28.2 µM (active)
14,COc1c(F)cc2[nH]c(C(=O)O)cc2c1F,inactive
15,O=C(N/N=C/c1ccc(Br)o1)c1ccccc1,inactive
16,Cc1cc(=O)n2[nH]c(NC(=O)c3ccccc3C)nc2n1,inactive
17,Cc1ccc(NC(=O)c2nc3nc(C)cc(C)n3n2)c(F)c1,inactive

# Reference: PubChem BioAssay (NCATS)
